{"source": "the supplement of paper PMC6555819"}
{"tested_on": "VDR:RXRa (NR concentration 270 nM, RXRa partner concentration 90 nM)", "assay": "PBM binding z-score (relative to random genomic background probes); higher = stronger binding; sequences stand for … in GC…GCGATTGACAGCGTAGAATGAAGG", "procedure": "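Protein-binding microarray (Agilent 4x180K custom design, double-stranded 60-nt probes: 5' GC cap, 34-nt variable region, 24-nt constant primer region; full probe sequence given). Purified or IVT nuclear receptor:RXRα heterodimers (3:1 NR:RXRα, mostly 270:90 nM) or homodimers were incubated for 1 h in PBS with 2% milk and no ligand, then detected with Alexa488 antibodies. Fluorescence from o1-orientation probes (~5 replicates averaged) was converted to z-scores against 500 random hg19 background probes. Variable regions are seed direct-repeat (DR0–DR5) sites, all their single-nucleotide variants and half-site ablations.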"}
{"sequence": "ACTATTAGTTGACTTAGGGCAACCAATACGACGC", "PBM binding z-score": 0.354}
{"sequence": "TCTATTAGTTGATTAGGGAAACCGAAACAGCGGA", "PBM binding z-score": 0.846}
{"sequence": "CCAACTGGGCCAAGGTCATTGATCAGTCAAAGCA", "PBM binding z-score": 3.1}
{"sequence": "AGTCAAAGTTCACTAGGAAACGTAAGATTCAGCT", "PBM binding z-score": 3.48}
{"sequence": "ACAGACAGGTGAAGAAGGTAACTCAGGCTATCAT", "PBM binding z-score": 0.439}
{"sequence": "TAAATGAGGTTATAAGATCAGGGAACGTTGCAAA", "PBM binding z-score": 1.1}
{"sequence": "AGAACGAGGGCAATGAGTCGATAGCACGGGTGGC", "PBM binding z-score": 2.39}
{"sequence": "CCGACTGGGGCAAAGGTTACAATACTCAGTACGA", "PBM binding z-score": 1.71}
{"sequence": "CCTACTGGGCCATTCAGAGGTCAGTGATCATATG", "PBM binding z-score": 1.59}
{"sequence": "GGAACGAGGGCATTCGAGTTGATACCATGGCGAT", "PBM binding z-score": 3.67}
{"sequence": "TCATATAGGTAAAGGTCAAAGTCGAACGATATGA", "PBM binding z-score": 4.77}
{"sequence": "TCGAGTAGGTTAGTCGGGGCATTCAGCCAACATA", "PBM binding z-score": 2.07}
{"sequence": "TCTTGTAGATCACAGGTTAAGAAAGCCGAAGCCT", "PBM binding z-score": 0.396}
{"sequence": "CCGACTGGGGCAGAAAGTTTACCATACCATCCGG", "PBM binding z-score": 0.484}
{"sequence": "GCATATAGGTAATACAAGGTGTAAGTCCGATTGT", "PBM binding z-score": -0.12}
{"sequence": "TCTATTAGTTGAAGGGCACCCGACGAGTCCGTTT", "PBM binding z-score": 1.02}
{"sequence": "CCAACTGGGCCATCAGGTCATTGATATCAACGTT", "PBM binding z-score": 1.98}
{"sequence": "TAAATGAGGTTAAAGATCAGGGAACGTGGCGTCG", "PBM binding z-score": 2.22}
{"sequence": "CTACCAACGTGAACAAGGTCGTTGATTACTATTC", "PBM binding z-score": 2.05}
{"sequence": "GCTATTAGTTGAAAGGACAACCGAATGATTCTCG", "PBM binding z-score": -0.113}
{"sequence": "TCTTGTAGCTCAACAGGAGGTTAAGAAAGATCGA", "PBM binding z-score": 0.0738}
{"sequence": "TTACCAAGCTGAAGGTCGTTGATCCCTCTGTAGA", "PBM binding z-score": 0.724}
{"sequence": "TCTGCTAGGTCAACGATGGTCCGCTAATCTGCTA", "PBM binding z-score": 1.14}
{"sequence": "ATCTCTAGGTAACCAAGTTCGGTGAATGCCGAAC", "PBM binding z-score": 1.83}
{"sequence": "CCTACTGGGCCATTCAGAGTTCATTGATCATATG", "PBM binding z-score": 3.5}
{"sequence": "GCTGCCAGGTCAGGTTGGTCAGCTAACGGGTACG", "PBM binding z-score": 1.03}
{"sequence": "CGTCCAAGGTCAATCCTAGGTCAGTGAAAGCATT", "PBM binding z-score": 4.96}
{"sequence": "AGTAAAAGTTCATCTAGGTAACGTAAGATATGCT", "PBM binding z-score": 4.57}
{"sequence": "AGAATGAGGTTATACGTAGAGCAGGGAAGAAAGT", "PBM binding z-score": 1.23}
{"sequence": "AGAACGAGGTTATTAAGATCAGGGAATTGCGGTC", "PBM binding z-score": 2.38}
{"sequence": "GTACCAAGGTGATTAGGTCGTTGATGAGTAGGCG", "PBM binding z-score": 0.223}
{"sequence": "ATCGAAAGGTCGTGAGGTGAGTATCCAGAAAGGC", "PBM binding z-score": 3.39}
{"sequence": "ATCTCTAGTTAAGACTCAGTTCAGTGAAGAACGC", "PBM binding z-score": 1.2}
{"sequence": "TGAATGAGGTTAATGATCAGGGAACGTGGCGTCG", "PBM binding z-score": 0.633}
{"sequence": "CAAACTAGGTCACCGGAAGGTCAAAGCCCGCATG", "PBM binding z-score": 5.79}
{"sequence": "CGTCCAAGGTCAGCAGGTCAGTGAGAGCGACGTG", "PBM binding z-score": 4.04}
{"sequence": "CCTACTGGGCCAAAAAGGTCATTCATGCCGATAA", "PBM binding z-score": 4.88}
{"sequence": "CGAACTAGGTCATCCAGGACAGTGAGTACATTGA", "PBM binding z-score": 5.02}
{"sequence": "CAGCCTAGGTCAGGGCCAGTATCGGAGGAACGTT", "PBM binding z-score": -0.0138}
{"sequence": "CGTCCAAGGTCATAGGCGGTCAGTGAAGACAGAT", "PBM binding z-score": 4.7}
